Among the data in PubChem BioAssay (NCI) are growth values, retold here.

Compounds without any hit were thinned out: in the full panel of roughly 83,000, 20% have a hit.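 Single-concentration screen, 48 h exposure, 96-well plates. Endpoint: percent growth. Below 10 = active.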 Values without a mark were called inactive. Calls of active or inactive are those of the source.

Test systems include RPMI-8226 leukemia; OVCAR-8 ovarian; OVCAR-5 ovarian; OVCAR-4 ovarian; SK-OV-3 ovarian; IGROV1 ovarian; OVCAR-3 ovarian; HS 578T breast; NCI/ADR-RES ovarian; T-47D breast.
Assay in all cases: NCI-60 one-dose screen, 48 h (100 = growth as untreated, 0 = no growth, -100 = all killed)
What all share (conditions): 10 µM

Take `COc1cc2cc3c(nc2cc1OC)CCN3Cc1ccc(NC(=O)Nc2ccc(F)cc2F)cc1`: the growth with RPMI-8226 leukemia is 66%; in the assay with OVCAR-8 ovarian it was 79.7%; in the assay with OVCAR-5 ovarian, 105%; with OVCAR-4 ovarian, 61.2%; in the assay on SK-OV-3 ovarian, 84%; with IGROV1 ovarian, 89.8%. Further, the growth was 84.1% in the assay with OVCAR-3 ovarian, 99.7% in the assay with HS 578T breast, 73% in the assay with NCI/ADR-RES ovarian and 52.1% with T-47D breast.

For `N=c1c2c(-c3ccccc3)c(-c3ccccc3)n(Cc3ccccc3)c2ncn1CCCO`, the growth in the assay with RPMI-8226 leukemia was 18.7%; in the assay with OVCAR-8 ovarian it was 32.5%; with OVCAR-5 ovarian, 55.6%; in the assay with OVCAR-4 ovarian it was 35.7%; in the assay with SK-OV-3 ovarian, 70.7%; with IGROV1 ovarian, 8.33% (active). Moreover, the growth was 8.78% (active) with OVCAR-3 ovarian, 46% with HS 578T breast, 42.9% with NCI/ADR-RES ovarian and 65.9% in the assay on T-47D breast.

Take `FC(F)(F)c1ccc(-c2cnc(-n3cc(COCCN4CCCCC4)nn3)nc2NC2CCCCCC2)cc1`: the growth in the assay with RPMI-8226 leukemia was -29.1% (active); in the assay on OVCAR-8 ovarian, 54.7%; in the assay on OVCAR-5 ovarian, 67.9%; in the assay with OVCAR-4 ovarian, 39.9%; with SK-OV-3 ovarian, 56.8%; with IGROV1 ovarian, 36.7%. Also, the growth was 37.1% in the assay with OVCAR-3 ovarian, 61.3% with HS 578T breast, 70.6% in the assay with NCI/ADR-RES ovarian and 30.5% in the assay on T-47D breast.

Consider `O=C(Nc1ccc(Cl)cc1)N1NC(c2ccc(Cl)cc2)C=C1c1ccccc1` (stereo not given), for which the growth in the assay on RPMI-8226 leukemia is 99.5%; with OVCAR-8 ovarian it was 97%; with OVCAR-5 ovarian, 124%; with OVCAR-4 ovarian, 91.5%; with SK-OV-3 ovarian, 97%; in the assay with IGROV1 ovarian it was 95.3%. Besides, the growth in the assay on OVCAR-3 ovarian was 103%; in the assay on HS 578T breast, 123%; with NCI/ADR-RES ovarian it was 115%; with T-47D breast it was 94%.

As to `NC(=O)c1ccc(-c2cccc3c(=O)nc(N4CCOCC4)oc23)cc1`, the growth was 104% in the assay with RPMI-8226 leukemia; 101% in the assay on OVCAR-8 ovarian; 96.8% in the assay with OVCAR-5 ovarian; 90.5% with OVCAR-4 ovarian; 103% in the assay with SK-OV-3 ovarian; 103% with IGROV1 ovarian. For the same compound, the growth is 99.4% with OVCAR-3 ovarian, 97.2% in the assay on HS 578T breast, 97.3% with NCI/ADR-RES ovarian and 87.8% in the assay with T-47D breast.

As for `CN(C)c1ccc(/C=C/C=N/NC(=O)c2cc(O)c(O)c(O)c2)cc1`, the growth with RPMI-8226 leukemia is 99.9%; with OVCAR-8 ovarian it was 89.3%; with OVCAR-5 ovarian, 102%; in the assay on OVCAR-4 ovarian, 67.8%; in the assay on SK-OV-3 ovarian, 99.3%; in the assay on IGROV1 ovarian it was 100%. Also, the growth in the assay with OVCAR-3 ovarian was 90.9%; with HS 578T breast, 100%; in the assay with NCI/ADR-RES ovarian it was 102%; in the assay with T-47D breast it was 25.3%.

As to `N#CCCN(NC(=O)OCc1ccccc1)C(=O)OCc1ccccc1`, the growth in the assay with RPMI-8226 leukemia is 110%; with OVCAR-8 ovarian it was 99%; with OVCAR-5 ovarian it was 108%; with OVCAR-4 ovarian, 111%; with SK-OV-3 ovarian, 122%; in the assay with IGROV1 ovarian it was 118%. In addition, the growth in the assay with OVCAR-3 ovarian was 118%; in the assay with HS 578T breast, 103%; in the assay on NCI/ADR-RES ovarian, 105%; in the assay on T-47D breast, 109%.

Turning to `COc1ccc(NC2=NC(C)(CO)CS2)cc1` (stereo not given), the growth was 83.6% in the assay on RPMI-8226 leukemia; 74.3% in the assay on OVCAR-8 ovarian; 103% in the assay with OVCAR-5 ovarian; 97.7% in the assay on OVCAR-4 ovarian; 104% in the assay with SK-OV-3 ovarian; 87.7% in the assay on IGROV1 ovarian. Moreover, the growth in the assay with OVCAR-3 ovarian is 112%; in the assay on HS 578T breast, 99.3%; in the assay with NCI/ADR-RES ovarian, 106%; with T-47D breast, 101%.

Turning to `COc1cc(-c2cc(/C=C/C(=O)c3ccc4c(c3)OCO4)[nH]n2)cc(OC)c1OC`, the growth was -11.6% (active) with RPMI-8226 leukemia; 76.6% in the assay with OVCAR-8 ovarian; 83.3% with OVCAR-5 ovarian; 76.6% in the assay on OVCAR-4 ovarian; 99.2% in the assay with SK-OV-3 ovarian; 98.5% in the assay with IGROV1 ovarian. In addition, the growth with OVCAR-3 ovarian is 77.7%; in the assay on HS 578T breast it was 86.6%; in the assay with NCI/ADR-RES ovarian, 78.5%; with T-47D breast, 40%.

`COc1ccc(-c2nc(-c3nc4ccc(OC)cc4[nH]3)cc3c2[nH]c2ccccc23)cc1`: the growth in the assay on RPMI-8226 leukemia was -28.2% (active); with OVCAR-8 ovarian, 17.5%; in the assay on OVCAR-5 ovarian it was 90%; in the assay on OVCAR-4 ovarian, 52.8%; in the assay with SK-OV-3 ovarian it was 99.2%; in the assay with IGROV1 ovarian, 21.1%. Also, the growth was 51.9% with OVCAR-3 ovarian, 18.8% in the assay with HS 578T breast, 32.9% with NCI/ADR-RES ovarian and 25.5% with T-47D breast.

On to `O=S(=O)(NCCCNc1nccc(-c2c(-c3ccc(F)cc3)nc3sccn23)n1)c1ccc2ccccc2c1`, for which the growth is 35.9% with RPMI-8226 leukemia; 29.7% with OVCAR-8 ovarian; 78.7% in the assay with OVCAR-5 ovarian; 56.8% in the assay on OVCAR-4 ovarian; 65.2% with SK-OV-3 ovarian; 22.8% in the assay with IGROV1 ovarian. Also, the growth in the assay with OVCAR-3 ovarian was 75.3%; in the assay on HS 578T breast, 71.1%; in the assay with NCI/ADR-RES ovarian, 42.5%; in the assay on T-47D breast it was 17.4%.

With `O=C(Nc1cccc(-n2cc(-c3ccncc3)c(-c3ccc(O)c(Cl)c3)n2)c1)Nc1cccc(C(F)(F)F)c1`, the growth was -29.4% (active) in the assay with RPMI-8226 leukemia; -49.9% (active) in the assay on OVCAR-8 ovarian; 38.1% in the assay on OVCAR-5 ovarian; 2.73% (active) with OVCAR-4 ovarian; 4.94% (active) with SK-OV-3 ovarian; -1.92% (active) in the assay on IGROV1 ovarian. Moreover, the growth was -6.21% (active) with OVCAR-3 ovarian, -4.27% (active) in the assay on HS 578T breast, 11.4% in the assay with NCI/ADR-RES ovarian and -23.6% (active) in the assay on T-47D breast.

As for `COc1ccc2c(c1)C(=O)c1c-2c(=O)n(CCCN(C)C)c2cc(OC)c(OC)cc12`, the growth was 66.6% with RPMI-8226 leukemia; 62.1% in the assay on OVCAR-8 ovarian; 130% in the assay on OVCAR-5 ovarian; 74.4% in the assay on OVCAR-4 ovarian; 69.9% in the assay with SK-OV-3 ovarian; 67.2% with IGROV1 ovarian. The growth in the assay with OVCAR-3 ovarian was 94.9%; with HS 578T breast, 119%; in the assay with NCI/ADR-RES ovarian it was 58.7%; with T-47D breast it was 81.2%.
